# AID504770: E. coli YBA685 growth inhibition, screen for V. cholerae RctB inhibitors | E. coli YBA685 rctB-dependent plasmid, OD600 growth, 3 h; active compounds read low | z-score (test concentration not listed) | 130,000 tested, 0.27% active; in the data active = z-score below about -2, passing the limit was not always enough
# Polio RdRp inh: poliovirus RNA polymerase inhibition | P03300 | poliovirus polymerase elongation, fluorescence polarization; active compounds read low | % elongation, % (compound at 16.7 µg/mL) | 150,000 tested, 0.66% active; in the data active = % elongation below about 90%
# Mtb MenB inh: blocks the Mycobacterium tuberculosis MenB enzyme | P9WNP5 | MenB enzyme assay, absorbance read-out | inhibition, % (test concentration not listed) | 100,000 tested, 0.43% active | AID 540299; in the data active = inhibition above about 21%, passing the limit was not always enough
# Target sequence (P9WNP5 whole entry, looked up): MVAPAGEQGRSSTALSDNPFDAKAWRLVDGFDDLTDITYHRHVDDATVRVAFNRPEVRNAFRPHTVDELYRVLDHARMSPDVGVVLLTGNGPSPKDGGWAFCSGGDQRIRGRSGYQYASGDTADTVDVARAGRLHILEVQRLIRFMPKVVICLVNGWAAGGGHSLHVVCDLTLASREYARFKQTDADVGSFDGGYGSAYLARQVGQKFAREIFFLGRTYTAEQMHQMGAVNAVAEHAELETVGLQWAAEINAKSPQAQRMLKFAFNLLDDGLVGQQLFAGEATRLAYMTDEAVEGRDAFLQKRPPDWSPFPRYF
# MbtI inh: inhibitors of Mycobacterium tuberculosis siderophore enzyme MbtI | purified MbtI enzyme, fluorescence intensity read-out | inhibition, % (test concentration not listed) | 100,000 tested, 0.89% active | P9WFX0; in the data active = inhibition mostly above about 56%, no sharp cut-off; inactive = mostly below about 77%
# The depositor's hits bear a star; . = not tested or not shown; ! = not confirmed by another sample. In the library only some 1.4% were active in any assay of this set; here they are far more common.
SMILES,AID504770,Polio RdRp inh,Mtb MenB inh,MbtI inh
CCOC(=O)c1cccc(NC(=O)Cc2ccc(NC(=O)N3CCCCc4ccccc43)cc2)c1,.,21.0*,.,.
O=C(O)CCC(=O)N1CC(=O)Nc2ccccc21,-0.05,96.0,-7.7,.
CCN(CC)C(=O)c1cc(-c2ccc(OC)cc2)on1,0.4,.,.,.
NC(=S)Nc1ccc(C(=O)O)cc1,0.15,81.0*,-79.2,92.2
ON(Cn1nnc2ccccc21)Cn1nnc2ccccc21,2.25,102.0,4.9,16.3
Cc1nn(CCCC(=O)NCCC2=CCCCC2)c(=O)c2cc3sccc3n12,0.1,.,.,.
CCN(CC)CCOC(=O)c1ccc(NC(=O)c2cc3cc(OC)ccc3oc2=O)cc1,.,102.0,.,.
CN(C)C(=S)Nc1ccc(C(C)(C)C)cc1,-0.6,100.0,-16.3,-0.2
O=C(NCc1ccccc1)N1CCN(C(c2ccc(F)cc2)c2ccc(F)cc2)CC1,-2.85*,103.0,-11.7,-7.7
NC1=CC(=O)c2ccccc2C1=O,-2.35*,88.0*,-65.5,66.2
Cc1nn(Cc2c(Cl)cccc2Cl)c(Cl)c1CN1CCN(CC(=O)N2CCCC2)CC1,1.7,87.0*,15.1,5.3
COc1ccc(CC2C(=O)NC(=O)N(c3cccc(Cl)c3)C2=O)cc1 (stereo not drawn),1.55,102.0,-12.1,.
CCc1ccc(N2C(=O)CC(C(=O)OC)=C2C)cc1,0.65,101.0,-18.1,15.2
O=C1C(Nc2ccccc2)=CC(=O)c2ncccc21,.,82.0*,-7.2,3.4
CC(C(=O)O)c1ccc(N2Cc3ccccc3C2=O)cc1 (stereo not drawn),0.45,102.0*!,-14.1,-4.0
CCC(C)NC(=O)CCC(=O)NNc1nc2ccccc2c2nc(C)nn12 (stereo not drawn),.,36.0*,.,.
Nc1nc(SCC(=O)c2ccc(Cl)cc2)n[nH]1,-2.65*,.,.,.
Cc1ccc(C)n1-c1ccc(C(=O)N2CCNC(=O)C2)cc1,-0.25,.,-20.6,8.1
COC(=O)C1=C(C)N(Cc2cccnc2)C(=O)/C1=C\c1cccc(Cl)c1,-0.5,104.0,-41.2,-0.6
O=C(Oc1ccccc1OC(=O)c1ccccc1)c1ccccc1,-0.35,102.0,-34.3,9.8
CC(=O)Nc1cccc(N=Cc2cc(I)cc(C)c2O)c1,-1.2,98.0,-9.9,2.5
COc1cc2nc(CN(C)Cc3ccc(C)o3)[nH]c(=O)c2cc1OC,-0.45,103.0,-14.0,13.9
CCNc1ncnc2c1nnn2CC,1.9,99.0,-46.7,86.5*
CCN(CC)CCOC(=O)c1ccc(NC(=O)c2cc3cccc(OC)c3oc2=O)cc1,.,90.0*,.,.
Cc1ccc(OC(=O)c2cc(-c3ccc4c(c3)OCCO4)on2)cc1C,.,103.0,.,.
SMILES,AID504770,Polio RdRp inh,Mtb MenB inh,MbtI inh
CC(=O)NCCC(=O)N1CCCSC1=Nc1c(C)cccc1C,0.05,88.0*,-2.6,-4.2
Clc1ccc(Cl)c(-c2nn3c(Cn4nnc5ccccc54)nnc3s2)c1,1.35,102.0,-96.0,93.0*
S=c1[nH]nc(-c2ccncc2)n1-c1ccc2c(c1)OCO2,0.9,99.0,-4.2,62.3*
O=S1(=O)CC(O)C(NCCc2ccccc2)C1 (stereo not drawn),-0.8,.,.,-9.1
S=c1[nH]nc(SCc2ccccc2)s1,-0.3,98.0,-12.3,87.0*
CCN(CC)CCNc1nc2c(c(=O)n(C)c(=O)n2C)n1Cc1ccc(F)cc1,0.1,.,.,-1.3
CCN(CC)C(=O)COc1ccc2c(CC(=O)O)coc2c1,-2.6*,104.0,-6.1,-8.6
CC(=O)Oc1ccc(OC(C)=O)c(C2=C3C(=O)N(CCc4c[nH]c5ccccc45)CC(=O)N3CCC2)c1,0.3,104.0,12.2,100.3*
CC(NC(=O)c1cc(=O)[nH]c2ccc(S(=O)(=O)N3CCOCC3)cc12)C12CC3CC(CC(C3)C1)C2 (stereo not drawn),-0.2,-9.0*,-13.3,11.4
O=C(Nc1sc2c(c1C(=O)Nc1cccc(Cl)c1)CCCC2)c1cccs1,.,77.0*,.,.
O=S(=O)(/C=C/c1ccc(Cl)cc1Cl)NCc1cccs1,-0.25,.,.,.
CC1=C(/C=C/C(C)=C/C=C/C(C)=C\C(=O)O)C(C)(C)CCC1,-0.05,101.0,49.8*!,-11.6
O=C(CSc1nncc(=O)[nH]1)Nc1cccc(Cl)c1,-0.15,101.0,-51.1,72.8*
COc1ccc(-c2csc(=Nc3cc(C(=O)O)ccc3C)o2)cc1,-0.65,86.0*,-14.2,.
COC(=O)Cn1cnc2c(cnn2-c2ccccc2)c1=O,-0.35,.,.,.
Cc1cc(N2CCOCC2)cc(C)[n+]1[O-],-0.45,101.0,45.8*,17.4
c1ccc(CCN2CCN(CCc3ccccn3)CC2)nc1,0.75,.,.,.
O=C1Nc2ccccc2O/C1=C\c1ccc(C(=O)NCCCN2CCOCC2)cc1,0.85,100.0,-8.7,-296.1
COc1ccc(C(=O)/C(C#N)=C/N2CCc3ccccc3C2)cc1,0.2,.,.,.
CC(=O)N1CN(Cc2ccccc2)Cc2c1sc1c2CCCC1,-0.35,107.0,-31.6,36.9
Cc1cc(NCCCN2CCCC2=O)n2c(nc3ccccc32)c1C#N,1.15,104.0,36.8*,70.3
O=c1[nH][nH]c(=S)n1Cc1ccccc1,-1.2,103.0,-9.9,35.1
NCC1CCN(Cc2ccccc2)C1 (stereo not drawn),0.45,103.0,28.2*,34.2
CCN1CSC(=S)N(Cc2ccc(OC)cc2)C1,1.4,101.0,-72.6,5.9
CCCCn1c(=S)[nH]c2sc3c(c2c1=O)CCCC3,-0.15,100.0,-46.5,1.9
SMILES,AID504770,Polio RdRp inh,Mtb MenB inh,MbtI inh
NC(=O)c1ccc(NC(=O)CSC(=O)c2ccccc2)cc1,-0.6,102.0,.,70.2*
Cc1cccc(N2C(=O)CC(Sc3nccc(C)n3)C2=O)c1 (stereo not drawn),-0.05,101.0,3.9,63.2*
O=C(Oc1ccc(Br)cc1F)C1CC(=O)N(c2ccc3c(c2)OCCO3)C1 (stereo not drawn),-0.9,87.0*,-33.1,1.9
COc1ccccc1-n1nnc(C(=O)N2CCCC2)c1N,1.35,102.0,31.4*,-0.5
c1ccc(-c2cnc3nonc3n2)cc1,-2.95*,85.0,-0.6,.
Cc1ccccc1-n1c(SCc2nnc(-c3cc4c(s3)CCCC4)o2)nnc1N1CCOCC1,-1.8,99.0,-35.2,8.4
N#Cc1cccc(C(c2nnnn2Cc2ccccc2)N2CCCC2)c1 (stereo not drawn),0.5,99.0,29.2*,-0.8
O=C(O)COc1ncnc2ccccc12,0.8,104.0,27.4*,9.8
COc1ccc(C(=O)Nc2sc3c(c2C(=O)NCc2cccnc2)CCCC3)cc1,0.5,.,.,.
O=C(O)c1c[nH]c(=O)cc1O,-0.4,.,.,.
CCc1nnc2c3c(-c4ccccc4)csc3ncn12,0.5,102.0,.,-11.7
CCc1ccc(C2CC(c3ccccc3)=NN2C(=O)CCCC(=O)O)cc1 (stereo not drawn),0,98.0,-31.5,-5.5
c1ccc(-c2nnc(Sc3ncnc4c3oc3ccccc34)o2)cc1,-0.45,100.0,-15.9,12.6
COc1cc(C(=O)Sc2ccc(Cl)cc2)cc(OC)c1OC,2.65,84.0*,-27.6,.
Cc1ccc(NC(=O)CN2C(=O)c3ccccc3S/C2=C\C#N)cc1C,-0.45,121.0,-10.6,7.1

# Assay outcomes from PubChem BioAssay.
